{
  "source": "the antibiotic and cytotoxicity screens of Wong et al. (2023)",
  "note": "The campaign covered roughly 39,000 compounds. About 3,300 (8.5%) were called active. This is one part of a sample in which actives are shown more often than they occur.",
  "data": [
    {"system": "HepG2", "assay": "cytotoxicity call (relative viability < 0.9)", "details": "10 µM", "values": [
      {"smiles": "C[C@H]1CN([C@@H](C)CO)C(=O)c2cc(C#Cc3ccccc3)cnc2O[C@H]1CN(C)C(=O)CCN1CCCCC1", "cytotoxicity call": "active"},
      {"smiles": "COc1ccc(S(=O)(=O)N(C)C[C@@H]2Oc3ccc(NS(=O)(=O)c4cn(C)cn4)cc3C(=O)N([C@H](C)CO)C[C@@H]2C)cc1", "cytotoxicity call": "inactive"},
      {"smiles": "Cc1ccc(S(=O)(=O)N(C)C[C@@H]2Oc3ccc(NS(=O)(=O)c4cccs4)cc3CC(=O)N([C@H](C)CO)C[C@@H]2C)cc1", "cytotoxicity call": "inactive"},
      {"smiles": "C[C@@H]1CN([C@H](C)CO)C(=O)Cc2cc(NC(=O)CCC(F)(F)F)ccc2O[C@H]1CN(C)Cc1ccc(Cl)c(Cl)c1", "cytotoxicity call": "inactive"},
      {"smiles": "C[C@@H]1CN([C@@H](C)CO)C(=O)Cc2cc(NC(=O)Cc3ccccc3)ccc2O[C@H]1CN(C)S(=O)(=O)c1cccs1", "cytotoxicity call": "inactive"},
      {"smiles": "C[C@H](CO)N1C[C@H](C)[C@@H](CN(C)S(=O)(=O)c2ccccc2)Oc2ccc(NS(=O)(=O)c3ccccc3)cc2C1=O", "cytotoxicity call": "inactive"},
      {"smiles": "COc1ccc(-c2cc(=O)c3ccccc3o2)cc1", "cytotoxicity call": "inactive"},
      {"smiles": "COc1ccc2c(c1)OCC(Cc1ccc(OC)c(OC)c1)C2=O", "note": "(centres undefined)", "cytotoxicity call": "active"},
      {"smiles": "CC(C)NC(=O)N(C)C[C@H]1OCCCC[C@H](C)Oc2ccc(NS(=O)(=O)c3cn(C)cn3)cc2C(=O)N([C@@H](C)CO)C[C@@H]1C", "cytotoxicity call": "inactive"},
      {"smiles": "COc1ccc(NC(=O)Nc2cccc3c2O[C@H](CN(C)C(=O)Nc2ccc(C(F)(F)F)cc2)[C@H](C)CN([C@H](C)CO)C3=O)cc1", "cytotoxicity call": "inactive"},
      {"smiles": "Cc1ccc(S(=O)(=O)N(C)C[C@H]2Oc3ccc(NC(=O)CCCN(C)C)cc3C(=O)N([C@H](C)CO)C[C@H]2C)cc1", "cytotoxicity call": "inactive"},
      {"smiles": "COc1ccc(S(=O)(=O)Nc2ccc3c(c2)C(=O)N([C@@H](C)CO)C[C@@H](C)[C@H](CN(C)Cc2ccc(Cl)c(Cl)c2)OCCCC[C@@H](C)O3)cc1", "cytotoxicity call": "active"},
      {"smiles": "C[C@H]1CCCCO[C@@H](CN(C)Cc2ccc(C(F)(F)F)cc2)[C@@H](C)CN([C@@H](C)CO)C(=O)c2cc(NC(=O)NC3CCCCC3)ccc2O1", "cytotoxicity call": "active"},
      {"smiles": "C[C@@H]1CCCCO[C@H](CN(C)C(=O)Nc2ccc(C(F)(F)F)cc2)[C@H](C)CN([C@H](C)CO)C(=O)c2cc(NS(=O)(=O)c3ccc(Cl)cc3)ccc2O1", "cytotoxicity call": "active"},
      {"smiles": "COc1ccc(NC(=O)Nc2ccc3c(c2)C(=O)N([C@@H](C)CO)C[C@@H](C)[C@H](CN(C)Cc2ccc(Cl)c(Cl)c2)OCCCC[C@H](C)O3)cc1", "cytotoxicity call": "inactive"},
      {"smiles": "C[C@H](CO)N1C[C@H](C)[C@@H](CN(C)Cc2ccc(-c3ccccc3)cc2)Oc2ccc(NS(=O)(=O)c3ccc(Cl)cc3)cc2CC1=O", "cytotoxicity call": "inactive"},
      {"smiles": "C=CC[C@@H](CC(=O)N(CCO)Cc1ccccc1)C(=O)N[C@H](COC(=O)[C@@H](CC=C)Cc1ccc(F)cc1)Cc1c[nH]c2ccccc12", "cytotoxicity call": "active"},
      {"smiles": "COc1ccc(NC(=O)N(C)C[C@@H]2OCCCC[C@@H](C)Oc3ccc(NS(=O)(=O)c4cccs4)cc3C(=O)N([C@@H](C)CO)C[C@H]2C)cc1", "cytotoxicity call": "inactive"},
      {"smiles": "CC(C)NC(=O)N(C)C[C@@H]1Oc2ccc(NC(=O)c3ccncc3)cc2CC(=O)N([C@@H](C)CO)C[C@H]1C", "cytotoxicity call": "inactive"},
      {"smiles": "C[C@@H]1CCCCO[C@H](CN(C)Cc2ccc(C(=O)Nc3ccccc3N)cc2)[C@@H](C)CN([C@@H](C)CO)C(=O)c2cc(N(C)C)ccc2O1", "cytotoxicity call": "inactive"},
      {"smiles": "Cc1noc(C)c1NC(=O)Nc1ccc2c(c1)C(=O)N([C@@H](C)CO)C[C@@H](C)[C@@H](CN(C)C(=O)Nc1ccc(F)cc1)OCCCC[C@@H](C)O2", "cytotoxicity call": "inactive"},
      {"smiles": "O=C(C[C@@H]1C[C@H]2c3cc(NC(=O)C4CCOCC4)ccc3O[C@H]2[C@H](CO)O1)NCc1ccc(Cl)cc1", "cytotoxicity call": "inactive"},
      {"smiles": "NCCc1c(C(=O)O)[nH]c2ccc(Br)cc12", "cytotoxicity call": "inactive"},
      {"smiles": "N#Cc1c(-c2ccccc2)no[n+]1[O-]", "cytotoxicity call": "inactive"},
      {"smiles": "COc1ccc(CN(C)C[C@@H]2OCCCC[C@H](C)Oc3ccc(NC(=O)C4CCCCC4)cc3C(=O)N([C@@H](C)CO)C[C@H]2C)cc1", "cytotoxicity call": "active"},
      {"smiles": "C[C@@H]1CN([C@H](C)CO)C(=O)Cc2cc(NC(=O)CCCCCC(=O)Nc3ccccc3N)ccc2O[C@H]1CN(C)CC1CCCCC1", "cytotoxicity call": "inactive"},
      {"smiles": "Cc1noc(C)c1S(=O)(=O)Nc1ccc2c(c1)C(=O)N([C@H](C)CO)C[C@H](C)[C@@H](CN(C)C(=O)NC1CCCCC1)O2", "cytotoxicity call": "inactive"},
      {"smiles": "N#CN=C1NC(=O)CC(=O)N1", "cytotoxicity call": "inactive"},
      {"smiles": "C[C@H](CO)N1C[C@H](C)[C@@H](CN(C)Cc2ccncc2)Oc2cc(C#CC(C)(C)O)ccc2S1(=O)=O", "cytotoxicity call": "inactive"},
      {"smiles": "C[C@H]1CCCCO[C@H](CN(C)CC2CCCCC2)[C@@H](C)CN([C@@H](C)CO)C(=O)c2cc(NC(=O)Nc3ccc4c(c3)OCO4)ccc2O1", "cytotoxicity call": "active"},
      {"smiles": "C[C@H]1CN([C@@H](C)CO)C(=O)c2cc(C#CCN(C)C)cnc2O[C@H]1CN(C)S(=O)(=O)c1cn(C)cn1", "cytotoxicity call": "inactive"},
      {"smiles": "CNC(=O)C[C@@H]1CC[C@H]2[C@@H](COc3ccc(NC(=O)c4ccc(C(F)(F)F)cc4)cc3C(=O)N2C)O1", "cytotoxicity call": "inactive"},
      {"smiles": "C[C@@H]1CN([C@@H](C)CO)C(=O)c2cc(NC(=O)Nc3ccc(C(F)(F)F)cc3)ccc2O[C@@H](C)CCCCO[C@H]1CN(C)Cc1ccc2c(c1)OCO2", "cytotoxicity call": "active"},
      {"smiles": "COc1cc([C@@H](O)CO)ccc1OS(=O)(=O)O", "cytotoxicity call": "inactive"},
      {"smiles": "C[C@@H]1CN([C@@H](C)CO)C(=O)c2cccc(NC(=O)Nc3cccc4ccccc34)c2O[C@H]1CN(C)C(=O)Nc1ccccc1", "cytotoxicity call": "active"},
      {"smiles": "C[C@H](CO)N1C[C@H](C)[C@@H](CN(C)C(=O)Nc2ccc(C(F)(F)F)cc2)Oc2ccc(NC(=O)Cc3cn(C)c4ccccc34)cc2CC1=O", "cytotoxicity call": "inactive"},
      {"smiles": "C[C@H]1CN([C@@H](C)CO)C(=O)c2cccc(NC(=O)c3ccncc3)c2O[C@@H]1CN(C)Cc1ccc(Oc2ccccc2)cc1", "cytotoxicity call": "inactive"},
      {"smiles": "COc1ccc([Si](C)(C)[C@@H]2[C@@H](CC(=O)N(CCO)Cc3ccccc3)O[C@]3(C(=O)N(Cc4cccc(N5CCCCC5=O)c4)c4ccccc43)[C@H]2C)cc1", "cytotoxicity call": "inactive"},
      {"smiles": "O=C(CCCCCNC(=O)OCc1ccc(CO[C@H]2C[C@@H](c3ccc(C(F)(F)F)cc3)C=C(C(=O)N3CCN(Cc4ccc5c(c4)OCO5)CC3)O2)cc1)NO", "cytotoxicity call": "inactive"},
      {"smiles": "COc1cccc(NC(=O)N[C@@H]2CC[C@H](CC(=O)N3CCOCC3)O[C@H]2CO)c1", "cytotoxicity call": "inactive"},
      {"smiles": "C[C@@H]1CCCCO[C@H](CN(C)Cc2ccc(Cl)c(Cl)c2)[C@H](C)CN([C@@H](C)CO)C(=O)c2cc(NC(=O)C3CCCCC3)ccc2O1", "cytotoxicity call": "inactive"},
      {"smiles": "C[C@H]1CN([C@@H](C)CO)C(=O)Cc2cc(NS(=O)(=O)c3cccs3)ccc2O[C@H]1CN(C)Cc1ccncc1", "cytotoxicity call": "inactive"},
      {"smiles": "O=[N+]([O-])c1ccc(O)c2ncccc12", "cytotoxicity call": "active"},
      {"smiles": "COc1ccc(S(=O)(=O)Nc2ccc3c(c2)C(=O)N([C@H](C)CO)C[C@H](C)[C@H](CN(C)C(=O)CCC(F)(F)F)OCCCC[C@H](C)O3)cc1", "cytotoxicity call": "inactive"},
      {"smiles": "C[C@@H]1CN([C@H](C)CO)C(=O)c2cccc(NS(=O)(=O)c3cn(C)cn3)c2O[C@@H]1CN(C)S(C)(=O)=O", "cytotoxicity call": "inactive"},
      {"smiles": "CC(C)CC#Cc1ccc2c(c1)O[C@@H](CN(C)C(=O)c1ccncc1)[C@H](C)CN([C@@H](C)CO)S2(=O)=O", "cytotoxicity call": "inactive"},
      {"smiles": "Cc1ccccc1NC(=N)N=C(N)N", "cytotoxicity call": "active"},
      {"smiles": "CN1CCN(C(=O)C[C@@H]2CC[C@@H]3[C@H](COC[C@H](O)CN3S(=O)(=O)c3cccc(Cl)c3)O2)CC1", "cytotoxicity call": "inactive"},
      {"smiles": "C/C=C/c1ccc2c(c1)O[C@H](CN(C)C(=O)c1ccc3c(c1)OCO3)[C@H](C)CN([C@@H](C)CO)S2(=O)=O", "cytotoxicity call": "inactive"},
      {"smiles": "C[C@@H]1CN([C@@H](C)CO)C(=O)c2cc(NS(=O)(=O)c3cn(C)cn3)ccc2O[C@@H]1CN(C)Cc1ccc(C(=O)Nc2ccccc2N)cc1", "cytotoxicity call": "inactive"},
      {"smiles": "C[C@@H]1CCCCO[C@@H](CN(C)Cc2ccc(C(F)(F)F)cc2)[C@H](C)CN([C@@H](C)CO)C(=O)c2cc(NC(=O)c3ccccc3)ccc2O1", "cytotoxicity call": "inactive"},
      {"smiles": "C[C@H]1CN([C@@H](C)CO)C(=O)c2cccc(NC(=O)Nc3ccc(F)cc3)c2O[C@@H]1CN(C)Cc1ccc(C(F)(F)F)cc1", "cytotoxicity call": "inactive"},
      {"smiles": "C[C@@H]1CN([C@H](C)CO)C(=O)c2cc(NC(=O)Nc3ccc(C(F)(F)F)cc3)ccc2O[C@@H]1CN(C)C(=O)Nc1ccc2c(c1)OCO2", "cytotoxicity call": "inactive"},
      {"smiles": "C[C@@H]1CN([C@@H](C)CO)C(=O)c2cc(NC(=O)Nc3ccc(C(F)(F)F)cc3)ccc2O[C@@H](C)CCCCO[C@@H]1CN(C)Cc1ccc(C(F)(F)F)cc1", "cytotoxicity call": "inactive"},
      {"smiles": "CN1C(=O)c2cc(NC(=O)Cc3cccs3)ccc2OC[C@@H]2O[C@@H](CC(=O)NCCc3ccncc3)CC[C@@H]21", "cytotoxicity call": "inactive"},
      {"smiles": "COc1ccc(CN(C)C[C@H]2Oc3c(NC(=O)c4ccc(-c5nccs5)cc4)cccc3C(=O)N([C@@H](C)CO)C[C@@H]2C)cc1", "cytotoxicity call": "inactive"},
      {"smiles": "C[C@H](CO)N1C[C@H](C)[C@H](CN(C)Cc2ccc(Oc3ccccc3)cc2)Oc2c(NC(=O)Nc3ccc(F)cc3)cccc2C1=O", "cytotoxicity call": "inactive"},
      {"smiles": "C[C@@H]1CN([C@@H](C)CO)C(=O)Cc2cc(NC(=O)Nc3ccc(C(F)(F)F)cc3)ccc2O[C@@H]1CN(C)Cc1ccncc1", "cytotoxicity call": "active"},
      {"smiles": "O=C(C[C@@H]1CC[C@H]2[C@@H](COC[C@H](O)CN2S(=O)(=O)c2ccccc2F)O1)NCc1ccccc1Cl", "cytotoxicity call": "inactive"},
      {"smiles": "C[C@@H]1CCCCO[C@@H](CN(C)Cc2ccc(C(=O)O)cc2)[C@H](C)CN([C@H](C)CO)C(=O)c2cc(NC(=O)Nc3ccc4c(c3)OCO4)ccc2O1", "cytotoxicity call": "inactive"},
      {"smiles": "Cc1noc(C)c1NC(=O)Nc1ccc2c(c1)C(=O)N([C@H](C)CO)C[C@H](C)[C@H](CN(C)CC1CCCCC1)OCCCC[C@H](C)O2", "cytotoxicity call": "inactive"},
      {"smiles": "CO[C@@H]1CN(C)C(=O)c2cc(NS(=O)(=O)c3cn(C)cn3)ccc2OC[C@@H](C)N(CC2CC2)C[C@H]1C", "cytotoxicity call": "inactive"},
      {"smiles": "C[C@H](CO)N1C[C@H](C)[C@@H](CN(C)S(=O)(=O)c2cccs2)Oc2c(NC(=O)C3CCOCC3)cccc2C1=O", "cytotoxicity call": "inactive"},
      {"smiles": "Cc1ccc(S(=O)(=O)N(C)C[C@@H]2Oc3c(NC(=O)Nc4ccc(C(F)(F)F)cc4)cccc3C(=O)N([C@@H](C)CO)C[C@H]2C)cc1", "cytotoxicity call": "inactive"}
    ]}
  ]
}
